# Results filed as inconclusive are left out. Values without a mark were called inactive. Activity calls are given as the source filed them. Calls come from the whole dose curve.
# Assay: Primary qHTS for inhibitors of MERS-S pseudo-typed particle cell entry (AID 1479149); note: nearly all actives have a fitted effect of over 60% in size
# Settings: MERS-S pseudotyped particle entry, luciferase; series mostly up to 57.1 µM; activity change, negative = inhibition: at the top concentration
# % is set by controls: 0 for no effect and ±100 for the full control effect.
Structure (SMILES),outcome,"activity change, negative = inhibition"
CN1CCN(CC(=O)N2c3ccccc3C(=O)Nc3cccnc32)CC1,inactive [at 5.34 µM],–
CN[C@@H]1[C@@H](O)[C@@H](O[C@@H]2[C@H](O)[C@H](O[C@H]3OC(CN)=CC[C@H]3N)[C@@H](N)C[C@H]2N)OCC1(C)O (stereo partly specified),inactive,–
COc1ccc(C(=O)c2ccccc2)c(O)c1,inactive,–
CCCCCCCCCCCCOCCO,inactive,–
Cc1cccc(C)c1OCC(=O)N[C@@H](Cc1ccccc1)[C@@H](O)C[C@H](Cc1ccccc1)NC(=O)[C@H](C(C)C)N1CCCNC1=O,–,-7.47%
C[C@]12CCC(=O)C=C1CC[C@H]1[C@@H]3CC[C@](O)(C(=O)CO)[C@@]3(C)C[C@H](O)[C@@]12F,inactive,–
NC(=O)c1cnccn1,inactive,–
CCCCCCCC/C=C/C(=O)O,inactive,–
CCO[C@H](Cc1ccc(OCCc2ccc(OS(C)(=O)=O)cc2)cc1)C(=O)O,inactive,–
CCCCCCCCCCCCCCCCCC(=O)OCC(O)CO (stereo unspecified),inactive,–
NCCS(=O)(=O)O,inactive,–
O=C(O)c1cc(=O)c2c(OCC(O)COc3cccc4oc(C(=O)O)cc(=O)c34)cccc2o1,inactive,–
CCN(CC)CCNC(=O)c1cc(S(C)(=O)=O)ccc1OC,inactive,–
CC(=O)OCC[N+](C)(C)C,inactive,–
Cc1cc(O)c2c(O)c3c(O)cccc3cc2c1,inactive,–
CCCCCCCCCCCCCCCC(=O)OCCC1CCN(CCCN2c3ccccc3Sc3ccc(S(=O)(=O)N(C)C)cc32)CC1,inactive,–
CC(=O)Nc1ccc(OC(=O)c2ccccc2OC(C)=O)cc1,inactive,–
CCCCCCCN(CC)CCCC(O)c1ccc(NS(C)(=O)=O)cc1 (stereo unspecified),inactive,–
CCCCC(CC)COC(=O)c1ccccc1O (stereo unspecified),inactive,–

Structure (SMILES),outcome,"activity change, negative = inhibition"
CNC(=O)c1c(I)c(NC(C)=O)c(I)c(C(=O)O)c1I,inactive,–
O=P(O)(O)C(O)(Cn1ccnc1)P(=O)(O)O,inactive,–
CCOC(=O)/C=C(C)/C=C/C=C(C)/C=C/c1c(C)cc(OC)c(C)c1C,–,6.9%
O=C(COCCOCCOCC(=O)Nc1c(I)cc(I)c(C(=O)O)c1I)Nc1c(I)cc(I)c(C(=O)O)c1I,inactive,–
C[C@H](CS)C(=O)N1CCC[C@H]1C(=O)O,inactive,–
O=C(c1ccccc1)c1ccccc1,inactive,–
COc1cnc(NS(=O)(=O)c2ccc(N)cc2)nc1,inactive,–
Nc1ccc(S(=O)(=O)NC(=O)c2ccccc2)cc1,inactive,–
NCCNCCNCCNCCN,inactive [at 11.4 µM],–
CC(=O)NS(=O)(=O)c1ccc(N)cc1,inactive,–
CCCCOC(=O)c1ccc(O)cc1,inactive,–
CC(CCc1ccccc1)NCC(O)c1ccc(O)c(C(N)=O)c1 (stereo unspecified),inactive,–
CO[C@@]1(NC(=O)C2SC(=C(C(N)=O)C(=O)O)S2)C(=O)N2C(C(=O)O)=C(CSc3nnnn3C)CS[C@@H]21 (stereo partly specified),inactive,–
NC[C@H]1O[C@H](O[C@H]2[C@H](O[C@@H]3O[C@H](CO)[C@@H](O)[C@H]3O)C(O)[C@H](N)C[C@@H]2N)[C@H](N)[C@@H](O)[C@@H]1O (stereo partly specified),inactive [at 11.4 µM],–
CCC[C@@]1(CCc2ccccc2)CC(O)=C([C@H](CC)c2cccc(NS(=O)(=O)c3ccc(C(F)(F)F)cn3)c2)C(=O)O1,–,-50.9%
NC(=O)c1ccc([N+](=O)[O-])cc1Cl,inactive,–
CCCC(=O)OCOC(=O)C1=C(C)NC(C)=C(C(=O)OC)C1c1cccc(Cl)c1Cl (stereo unspecified),inactive,–
NC(N)=Nc1nc(CSCC/C(N)=N/S(N)(=O)=O)cs1,inactive,–
O=C(O)[C@H](O)c1ccccc1,–,-16.1%

# Assay: Primary qHTS for Vero E6 cytotoxicity: counterscreen for inhibitors of SARS-S pseudo-typed particle cell entry (AID 1479150)
# Settings: cell viability; series mostly up to 57.1 µM; activity change, negative = cytotoxicity: at the top concentration
Structure (SMILES),outcome,"activity change, negative = cytotoxicity"
CN1CCN(CC(=O)N2c3ccccc3C(=O)Nc3cccnc32)CC1,inactive [at 5.34 µM],–
CN[C@@H]1[C@@H](O)[C@@H](O[C@@H]2[C@H](O)[C@H](O[C@H]3OC(CN)=CC[C@H]3N)[C@@H](N)C[C@H]2N)OCC1(C)O (stereo partly specified),inactive,–
COc1ccc(C(=O)c2ccccc2)c(O)c1,inactive,–
CCCCCCCCCCCCOCCO,–,-13.4%
Cc1cccc(C)c1OCC(=O)N[C@@H](Cc1ccccc1)[C@@H](O)C[C@H](Cc1ccccc1)NC(=O)[C@H](C(C)C)N1CCCNC1=O,inactive,–
C[C@]12CCC(=O)C=C1CC[C@H]1[C@@H]3CC[C@](O)(C(=O)CO)[C@@]3(C)C[C@H](O)[C@@]12F,–,1.24%
NC(=O)c1cnccn1,inactive,–
CCCCCCCC/C=C/C(=O)O,–,-12.9%
CCO[C@H](Cc1ccc(OCCc2ccc(OS(C)(=O)=O)cc2)cc1)C(=O)O,–,-2.01%
CCCCCCCCCCCCCCCCCC(=O)OCC(O)CO (stereo unspecified),inactive,–
NCCS(=O)(=O)O,inactive,–
O=C(O)c1cc(=O)c2c(OCC(O)COc3cccc4oc(C(=O)O)cc(=O)c34)cccc2o1,inactive,–
CCN(CC)CCNC(=O)c1cc(S(C)(=O)=O)ccc1OC,–,3.96%
CC(=O)OCC[N+](C)(C)C,–,1.71%
Cc1cc(O)c2c(O)c3c(O)cccc3cc2c1,inactive,–
CCCCCCCCCCCCCCCC(=O)OCCC1CCN(CCCN2c3ccccc3Sc3ccc(S(=O)(=O)N(C)C)cc32)CC1,inactive,–
CC(=O)Nc1ccc(OC(=O)c2ccccc2OC(C)=O)cc1,inactive,–
CCCCCCCN(CC)CCCC(O)c1ccc(NS(C)(=O)=O)cc1 (stereo unspecified),inactive,–
CCCCC(CC)COC(=O)c1ccccc1O (stereo unspecified),inactive,–

Structure (SMILES),outcome,"activity change, negative = cytotoxicity"
CNC(=O)c1c(I)c(NC(C)=O)c(I)c(C(=O)O)c1I,inactive,–
O=P(O)(O)C(O)(Cn1ccnc1)P(=O)(O)O,inactive,–
CCOC(=O)/C=C(C)/C=C/C=C(C)/C=C/c1c(C)cc(OC)c(C)c1C,inactive,–
O=C(COCCOCCOCC(=O)Nc1c(I)cc(I)c(C(=O)O)c1I)Nc1c(I)cc(I)c(C(=O)O)c1I,–,-1.43%
C[C@H](CS)C(=O)N1CCC[C@H]1C(=O)O,inactive,–
O=C(c1ccccc1)c1ccccc1,inactive,–
COc1cnc(NS(=O)(=O)c2ccc(N)cc2)nc1,inactive,–
Nc1ccc(S(=O)(=O)NC(=O)c2ccccc2)cc1,inactive,–
NCCNCCNCCNCCN,–,1.23% [at 11.4 µM]
CC(=O)NS(=O)(=O)c1ccc(N)cc1,–,-2.91%
CCCCOC(=O)c1ccc(O)cc1,–,4.12%
CC(CCc1ccccc1)NCC(O)c1ccc(O)c(C(N)=O)c1 (stereo unspecified),–,3.06%
CO[C@@]1(NC(=O)C2SC(=C(C(N)=O)C(=O)O)S2)C(=O)N2C(C(=O)O)=C(CSc3nnnn3C)CS[C@@H]21 (stereo partly specified),–,1.01%
NC[C@H]1O[C@H](O[C@H]2[C@H](O[C@@H]3O[C@H](CO)[C@@H](O)[C@H]3O)C(O)[C@H](N)C[C@@H]2N)[C@H](N)[C@@H](O)[C@@H]1O (stereo partly specified),–,0.563% [at 11.4 µM]
CCC[C@@]1(CCc2ccccc2)CC(O)=C([C@H](CC)c2cccc(NS(=O)(=O)c3ccc(C(F)(F)F)cn3)c2)C(=O)O1,inactive,–
NC(=O)c1ccc([N+](=O)[O-])cc1Cl,–,2.67%
CCCC(=O)OCOC(=O)C1=C(C)NC(C)=C(C(=O)OC)C1c1cccc(Cl)c1Cl (stereo unspecified),inactive,–
NC(N)=Nc1nc(CSCC/C(N)=N/S(N)(=O)=O)cs1,inactive,–
O=C(O)[C@H](O)c1ccccc1,inactive,–
